In PubChem BioAssay:
Active and inactive are the calls of the source.

How the values were obtained:
Albumin (Bos taurus) = Albumin (Bos taurus) (UniProt P02769); assay: compounds binding labelled BSA control protein – biochemical, small-molecule microarray, Alexa647 label, 635/667 nm fluorescence, artefact control for SMM control protein annotation, profiling panel (AID 1118); settings: BSA-A647 binding, fluorescence 635 nm, higher = more signal;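 also: score merges 667 nm emission intensity and signal-to-noise per printed compound spot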
[1] = probe aXIP binding to arrayed compounds – biochemical, NeuroSMM set, 635/667 nm fluorescence, primary screen (AID 1119); settings: small-molecule microarray, higher = more signal, called active from +8 up or from −8 down;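 also: probe is the protein aXip251-270 applied at 1 µg/mL to compound-printed slides; binding of probe to printed compounds measured as 667 nm fluorescence plus signal to noise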
[2] = probe aNOTCH3 binding on compound microarray – biochemical, small-molecule microarray, 635/667 nm fluorescence, primary screen (AID 1120); settings: higher = more signal;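 also: probe is a biotin-tagged antibody raised against NOTCH3 rather than NOTCH3 protein; score merges spot fluorescence near 667 nm with spot signal to noise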
[3] = probe aNOTCH2 binding on compound microarray – biochemical, small-molecule microarray, 635/667 nm fluorescence, primary screen (AID 1121); settings: higher = more signal;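 also: score merges feature fluorescence read at 667 nm with its signal to noise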
[4] = molecular target: Carbonic anhydrase 2 (Homo sapiens) (UniProt P00918); assay: compounds binding carbonic anhydrase 2 – biochemical, small-molecule microarray, Alexa647-labelled CAII, profiling panel (AID 1122); settings: CAII-A647 binding fluorescence, higher = more signal
[5] = COS7 lysate on small-molecule microarray, probe aHis, 635 nm (AID 1123); settings: COS7 cell lysate, fluorescence, higher = more signal;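 also: z-score combines 667nm fluorescence intensity with signal-to-noise per printed compound spot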
[6] = probe aLAP1 signal on lysate-treated microarray – cell lysate, small-molecule microarray, COS7 lysate, primary screen (AID 1124); settings: probe aLAP1, fluorescence, higher = more signal;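 also: lysate comes from COS7 cells expressing LAP1 and is applied at 0.3 µg/mL; score merges spot fluorescence near 667 nm with signal-to-noise over triplicate slides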
Sam68 (KHDRBS1) = assay: compounds binding KHDRBS1 protein – biochemical, small-molecule microarray, 635 nm fluorescence, primary screen (AID 1125); settings: higher = more signal;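 also: score merges 667 nm channel intensity with signal to noise over triplicate slides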
[7] = tested on: Chordin-like protein 2 (CHRDL2); assay: compounds binding chordin-like 2 – biochemical, small-molecule microarray, 635 nm fluorescence, primary screen (AID 1126); settings: fluorescence 635 nm, higher = more signal;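 also: printed compound slides probed with Chrdl2 protein at 4 µg/mL for 1 h at 4 C; score merges 667 nm emission intensity with signal to noise over three replicate slides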
[8] = molecular target: Concanavalin-A (Canavalia ensiformis) (UniProt P02866); assay: compounds binding concanavalin A lectin – biochemical, small-molecule microarray, Alexa647 label, 635 nm, artefact control for SMM control protein annotation, primary screen (AID 1127); settings: ConA-A647 binding fluorescence, higher = more signal;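 also: z combines 667 nm emission intensity with signal-to-noise across three replicate slides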
[9] = compounds binding Alexa647 anti-His antibody – biochemical, small-molecule microarray, 635 nm fluorescence, artefact control for SMM control protein annotation, primary screen (AID 1128); settings: higher = more signal;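 also: score merges feature fluorescence with signal-to-noise for each printed compound spot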
[10] = tested on: Human papillomavirus type 1a E7 protein (residues 1-88); assay: HPV1a E7 small-molecule binders, primary screen, biochemical, small-molecule microarray, residues 1-88, 635 nm (AID 1129); settings: small-molecule microarray binding, fluorescence 635 nm; higher = more signal
[11] = molecular target: Focal adhesion kinase 1 (Homo sapiens) (UniProt Q05397); assay: PTK2 protein binding on printed compound slides – biochemical, small-molecule microarray, 635/667 nm fluorescence, BSA, DTT, primary screen (AID 1130); settings: 635 nm fluorescence, higher = more signal;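 also: composite of spot emission at 667 nm and signal to noise over triplicate slides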
[12] = tested on: Fibrinogen (Alexa647-labelled); assay: Alexa647-fibrinogen binding to printed small molecules – biochemical, small-molecule microarray, 635/667 nm fluorescence, artefact control for SMM control-protein annotation, profiling panel (AID 1131); settings: fibrinogen-A647 binding fluorescence, higher = more signal;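 also: z-score merges 667 nm fluorescence with per-spot signal-to-noise over triplicate slides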
[13] = molecular target: Follistatin (Homo sapiens) (UniProt P19883); assay: FST protein binding to printed compounds – biochemical, small-molecule microarray, 635/667 nm fluorescence, primary screen (AID 1132); settings: 635 nm fluorescence, higher = more signal
[14] = molecular target: Fibroblast growth factor 2 (Homo sapiens) (UniProt P09038); assay: basic fibroblast growth factor binding to printed compounds – biochemical, small-molecule microarray, 635/667 nm fluorescence, primary screen (AID 1133); settings: FGF2, fluorescence 635/667, higher = more signal
[15] = JC-1 mitochondrial potential readout, lung cancer cells – cell-based, A549, JC-1 fluorescence, basal, 24 h, 100 nL, profiling panel (AID 1138); settings: higher = more signal;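 also: A549 lung adenocarcinoma cells under basal conditions with no added stimulus; test concentration not given here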
Lefty1 = Lefty1 protein binding to printed compounds – biochemical, small-molecule microarray, 635/667 nm fluorescence, primary screen (AID 1139); settings: fluorescence 635/667, higher = more signal
[16] = tested on: wheat germ agglutinin (Triticum aestivum), Alexa647-labelled; assay: Alexa647-WGA lectin binding to printed small molecules – biochemical, small-molecule microarray, 635/667 nm fluorescence, artefact control for SMM control-protein annotation, profiling panel (AID 1140); settings: WGA-A647 binding, 635 nm fluorescence, higher = more signal;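 also: score merges 667 nm feature emission with signal to noise over triplicate slides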
[17] = molecular target: Luciferin 4-monooxygenase (Photinus pyralis) (UniProt P08659); assay: inhibition of purified Photinus pyralis luciferase – biochemical, luminescence, purified enzyme, 2006 set, primary screen (AID 1141); settings: purified firefly luciferase, SteadyGlo luminescence, 30 min; higher = more signal, called active from +8 up or from −8 down;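 also: cell-free assay with purified firefly luciferase at 100 ng per well in PBS; test concentration not given here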
Sequence of Luciferin 4-monooxygenase (Photinus pyralis) (P08659 whole entry, looked up): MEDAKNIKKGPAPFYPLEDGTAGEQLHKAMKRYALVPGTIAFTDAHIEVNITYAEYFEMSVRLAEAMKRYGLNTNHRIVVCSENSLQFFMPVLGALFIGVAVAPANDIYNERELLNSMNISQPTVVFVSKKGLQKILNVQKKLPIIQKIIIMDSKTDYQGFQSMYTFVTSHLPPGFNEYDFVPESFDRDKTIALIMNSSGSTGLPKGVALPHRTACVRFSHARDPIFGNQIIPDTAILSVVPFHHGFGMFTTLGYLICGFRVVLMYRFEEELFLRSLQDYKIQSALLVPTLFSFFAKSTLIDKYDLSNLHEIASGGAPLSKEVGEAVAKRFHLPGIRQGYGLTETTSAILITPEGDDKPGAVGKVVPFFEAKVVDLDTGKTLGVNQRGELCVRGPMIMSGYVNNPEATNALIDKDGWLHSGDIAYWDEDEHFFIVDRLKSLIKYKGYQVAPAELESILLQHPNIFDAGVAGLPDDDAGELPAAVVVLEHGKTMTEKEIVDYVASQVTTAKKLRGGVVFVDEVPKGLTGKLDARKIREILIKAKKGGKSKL

Sequence of Albumin (Bos taurus) (P02769 whole entry, looked up): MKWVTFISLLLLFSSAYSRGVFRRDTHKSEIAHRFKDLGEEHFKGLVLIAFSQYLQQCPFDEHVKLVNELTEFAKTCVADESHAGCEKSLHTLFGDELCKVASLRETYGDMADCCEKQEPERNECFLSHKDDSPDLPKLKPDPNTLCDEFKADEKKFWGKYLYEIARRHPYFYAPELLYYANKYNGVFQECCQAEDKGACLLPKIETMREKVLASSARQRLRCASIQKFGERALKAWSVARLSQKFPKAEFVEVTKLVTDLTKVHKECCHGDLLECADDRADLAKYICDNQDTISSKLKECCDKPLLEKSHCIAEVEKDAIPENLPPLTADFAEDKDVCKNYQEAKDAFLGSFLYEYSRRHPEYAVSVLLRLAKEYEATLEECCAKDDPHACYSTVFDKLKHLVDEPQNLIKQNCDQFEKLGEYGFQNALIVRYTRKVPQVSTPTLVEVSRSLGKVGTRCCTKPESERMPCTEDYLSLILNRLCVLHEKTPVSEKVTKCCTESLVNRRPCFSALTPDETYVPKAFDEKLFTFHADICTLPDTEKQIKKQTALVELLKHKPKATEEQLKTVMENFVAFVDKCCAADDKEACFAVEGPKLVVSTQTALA
Sequence of Follistatin (Homo sapiens) (P19883 whole entry, looked up): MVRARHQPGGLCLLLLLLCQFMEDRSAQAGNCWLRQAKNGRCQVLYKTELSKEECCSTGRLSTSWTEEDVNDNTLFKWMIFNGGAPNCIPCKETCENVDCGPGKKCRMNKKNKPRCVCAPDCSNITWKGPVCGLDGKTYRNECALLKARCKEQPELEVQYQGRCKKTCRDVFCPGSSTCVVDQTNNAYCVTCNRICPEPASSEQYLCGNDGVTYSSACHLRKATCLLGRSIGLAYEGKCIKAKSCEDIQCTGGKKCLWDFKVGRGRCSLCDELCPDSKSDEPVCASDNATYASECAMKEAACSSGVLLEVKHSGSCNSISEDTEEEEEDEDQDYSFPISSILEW
Sequence of Fibroblast growth factor 2 (Homo sapiens) (P09038 whole entry, looked up): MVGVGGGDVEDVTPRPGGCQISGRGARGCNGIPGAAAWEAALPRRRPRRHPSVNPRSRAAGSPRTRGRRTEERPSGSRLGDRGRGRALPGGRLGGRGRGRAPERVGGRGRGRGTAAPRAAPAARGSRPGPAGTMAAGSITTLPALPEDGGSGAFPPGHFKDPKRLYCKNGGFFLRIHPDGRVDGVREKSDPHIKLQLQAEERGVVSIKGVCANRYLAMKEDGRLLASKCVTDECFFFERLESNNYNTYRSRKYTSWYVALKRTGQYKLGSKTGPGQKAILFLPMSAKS
Sequence of Concanavalin-A (Canavalia ensiformis) (P02866 whole entry, looked up): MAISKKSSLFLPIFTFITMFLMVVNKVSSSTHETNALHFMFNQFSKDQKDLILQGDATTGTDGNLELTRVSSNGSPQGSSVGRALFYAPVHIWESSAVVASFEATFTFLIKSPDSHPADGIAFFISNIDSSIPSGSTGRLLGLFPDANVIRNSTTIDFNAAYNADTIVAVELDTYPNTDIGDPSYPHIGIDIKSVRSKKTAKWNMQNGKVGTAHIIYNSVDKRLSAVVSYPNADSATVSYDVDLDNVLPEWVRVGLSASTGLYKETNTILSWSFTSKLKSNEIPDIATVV
Sequence of Focal adhesion kinase 1 (Homo sapiens) (Q05397 whole entry, looked up): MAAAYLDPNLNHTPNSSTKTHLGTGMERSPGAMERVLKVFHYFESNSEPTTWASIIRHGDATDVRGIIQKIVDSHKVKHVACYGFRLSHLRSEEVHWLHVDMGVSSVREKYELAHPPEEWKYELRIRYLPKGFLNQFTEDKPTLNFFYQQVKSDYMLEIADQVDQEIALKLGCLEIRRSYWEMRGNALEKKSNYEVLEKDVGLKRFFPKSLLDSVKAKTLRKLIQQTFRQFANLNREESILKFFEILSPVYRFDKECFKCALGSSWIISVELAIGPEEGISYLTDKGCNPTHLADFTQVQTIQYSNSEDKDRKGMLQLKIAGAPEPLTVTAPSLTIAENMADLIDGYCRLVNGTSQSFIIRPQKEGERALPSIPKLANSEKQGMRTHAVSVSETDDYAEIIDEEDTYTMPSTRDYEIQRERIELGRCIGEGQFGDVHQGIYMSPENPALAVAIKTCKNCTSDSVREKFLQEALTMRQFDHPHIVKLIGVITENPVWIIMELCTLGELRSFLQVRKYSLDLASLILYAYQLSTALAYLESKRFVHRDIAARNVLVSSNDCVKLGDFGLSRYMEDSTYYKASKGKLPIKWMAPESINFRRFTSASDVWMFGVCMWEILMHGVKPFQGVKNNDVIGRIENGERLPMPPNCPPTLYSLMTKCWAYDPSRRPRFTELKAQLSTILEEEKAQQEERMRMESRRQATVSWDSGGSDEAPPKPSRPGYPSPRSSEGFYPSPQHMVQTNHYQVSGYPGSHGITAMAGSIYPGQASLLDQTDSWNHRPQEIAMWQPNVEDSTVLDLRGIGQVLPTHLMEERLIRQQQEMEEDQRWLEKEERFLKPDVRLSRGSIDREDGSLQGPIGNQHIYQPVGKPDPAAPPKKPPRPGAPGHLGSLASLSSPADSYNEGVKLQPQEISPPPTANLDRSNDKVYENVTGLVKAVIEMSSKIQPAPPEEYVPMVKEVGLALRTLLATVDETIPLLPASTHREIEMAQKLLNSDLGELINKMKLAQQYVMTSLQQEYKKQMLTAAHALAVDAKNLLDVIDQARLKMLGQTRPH

Compound	composite z-score (Albumin (Bos taurus))	composite Z-score [1]	composite z-score [2]	composite z-score [3]	composite z-score [4]	composite z-score [5]	composite z-score [6]	composite z-score (Sam68 (KHDRBS1))	composite z-score [7]	composite z-score [8]	composite z-score [9]	composite z-score [10]	composite z-score [11]	composite z-score [12]	composite z-score [13]	composite z-score [14]	z-score [15]	composite z-score (Lefty1)	composite z-score [16]	z-score [17]
COCCOC(=O)N1C(=O)[C@@]2(c3cc(C#Cc4ccc(OC)cc4)ccc31)[C@H](c1ccc(OCCO)cc1)N1[C@H](c3ccccc3)[C@H](c3ccccc3)OC(=O)[C@H]1[C@@H]2C(=O)N1CCN(c2ncccn2)CC1	-0.701	-0.799 (inactive)	-0.0311	-0.102	0.357	0.977	0.182	1.33	0.575	1.11	0.343	1.15	0.424	-0.51	1.21	1.43	-0.918	1.28	-0.0073	-0.618 (inactive)
CN(C)C(=O)[C@]1(Cc2ccccc2N=[N+]=[N-])N=C(c2ccc(OCCCO)cc2)O[C@@H]1c1ccccc1N=[N+]=[N-]	0.872	-1.05 (inactive)	0.201	0.134	0.556	2.85	0.274	1.29	-0.206	1.14	2.42	1.18	0.646	1.01	1.27	1.26	1.1	0.513	1.21	-3.94 (inactive)
CC(C)C[C@@H]1NC(=O)[C@@H]2C[C@H](C(=O)O)[C@H](c3cccc(OCCO)c3)N2C1=O	-0.494	-0.303 (inactive)	-0.204	-0.164	0.673	1.78	0.283	-0.0754	0.707	0.684	2.29	-0.312	-0.176	-0.0031	0.495	0.89	-0.0906	-0.375	0.275	-0.291 (inactive)
O=C1C[C@@](C(=O)NCCN2CCOCC2)(c2ccc([N+](=O)[O-])cc2)[C@@H](c2ccc(CO)cc2)N1CC12CC3CC(CC(C3)C1)C2	0.0577	0.0308 (inactive)	0.0208	-0.084	0.548	2.53	0.0978	1.29	0.901	0.926	2.5	1.25	0.296	0.904	1.34	1.13	-0.712	0.646	1.09	-0.988 (inactive)
CCOC(=O)C[C@H]1[C@H](OC(=O)c2ccc(C(=O)c3ccccc3)cc2)[C@@H](NC(=O)CC(C)C)c2cc(OCCCO)ccc2N1C(=O)c1ccc2ccccc2n1	0.577	-0.86 (inactive)	0.206	-0.114	0.232	1.21	0.323	1.29	0.448	1.12	1.35	1.21	0.0174	0.989	1.15	0.94	1.78	1.36	0.61	0.103 (inactive)
C=C(COC)C(=O)CC[C@@H](OC(C)=O)c1ccc(CO)o1	-0.0861	0.365 (inactive)	-0.0311	0.169	0.662	-0.137	-0.311	0.298	1.13	0.0796	-0.555	-0.724	-0.285	0.966	1.33	1.32	-0.57	1.73	0.397	-1.15 (inactive)
COC(=O)[C@@]1(Cc2ccc(OC)cc2)[C@H]2c3cc(C(=O)N4CCCC4)n(CCN4CNCC4=O)c3C[C@H]2CN1C(=O)c1ccccc1	1.1	0.413 (inactive)	1.49	0.967	0.57	1.79	0.104	-0.764	-0.316	-0.234	3.25	1.16	1.06	0.326	-1.02	-0.48	-0.0456	-0.899	0.949	-0.119 (inactive)
CC(C)C(CO)N1C(=O)[C@@H]2C3C(=O)OCCC/C=C\[C@H]3OC23C=CCN(CCN2CCOCC2)C(=O)[C@@H]13 (stereo not given in full)	0.692	-0.298 (inactive)	-0.21	-0.0928	0.463	-0.301	0.395	-0.362	-0.254	-0.724	-0.92	-1.54	-0.0582	-0.0904	0.113	0.164	-0.835	0.579	-1.24	-0.519 (inactive)
CC(C)N1C(=O)C[C@@](C(=O)NCC(F)(F)F)(c2ccc([N+](=O)[O-])cc2)[C@H]1c1ccc(CO)cc1	0.0344	0.447 (inactive)	-0.0636	-0.173	0.662	1.22	-0.0253	0.933	-0.035	0.688	-0.203	0.38	0.611	0.0938	0.409	-0.432	-0.279	0.343	0.351	1.58 (inactive)
CO[C@H]1O[C@H](CO)[C@@H](OC(=O)Nc2ccc(C(F)(F)F)cc2)[C@H](OC(=O)Nc2ccc3c(c2)OCO3)[C@@H]1OC(=O)Nc1ccc2c(c1)OCO2	0.835	-0.279 (inactive)	0.149	-0.164	0.238	1.83	0.579	1.33	0.0643	1.14	2.18	1.22	1.43	0.607	1.17	0.397	-0.656	0.537	0.729	-17.3 (active)
